# IL-1B inflam inh = inhibitors of inflammasome signaling (IL-1 beta secretion); hit rate 4.7% among 360,000; activity change, % at 57.5 µM; THP-1 LPS/ATP IL-1B secretion, AlphaLISA, 16 h; hits give low values; AID 743279; in the data active means activity change below about -50%; inconclusive means mostly about -30% to -49%
#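 THP-1 cells pretreated 1 hr with compounds (up to 57.5 uM final), then stimulated with LPS (250 ng/mL final) plus ATP (1.25 mM final); secreted IL-1B measured by AlphaLISA after 16 hr, decreased signal indicating inhibition.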
# HT1080-NT tox = kills 2HG-producing HT-1080-NT fibrosarcoma cells; Potency, µM (top dose mostly 46.1 µM), usual class: cytotoxic; HT-1080-NT fibrosarcoma viability, CellTiter-Glo ATP luminescence, 48 h; hit rate 1.6% among 360,000;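 further: NT is the 2HG producing partner of a matched IDH1 knockdown line; nearly all actives have a fitted effect of over 55% in size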
#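 Viability of the 2HG-overproducing fibrosarcoma line after 48 hours of compound exposure at 37 degrees C was determined by luminescence with CellTiter-Glo, and concentration-effect curves were then fitted and categorized.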
# HT1080 IDH1KD tx = toxicity to HT-1080 IDH1 knockdown cells (counter line). HT-1080 IDH1 knockdown viability, ATP luminescence, 48 h. Potency, µM (doses to about 46.1 µM), most hits filed as cytotoxic. hit rate 2% among 360,000. AID 686971
#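 Viability of IDH1-knockdown HT-1080 fibrosarcoma cells was assessed by CellTiter-Glo after 48 h at 37 °C with titrated compound; concentration-effect curves were classified by fit quality and response size.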
# KB-V1 MDR tox = kills drug-selected multidrug resistant KB-V1 cells; KB-V1 MDR cells viability, CellTiter-Glo, 72 h; Potency, µM (titrated, usually from 46.1 µM), most hits filed as cytotoxic; hit rate 3.4% among 400,000; further: nearly all actives have a fitted effect of over 60% in size
#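 Following 72 h at 37 degrees C with compound, KB-V1 cell viability was read by CellTiter-Glo luminescence, medium being phenol-red-free DMEM plus 10% FBS; concentration-response parameters came from normalized, curve-fitted qHTS data.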
# KB-3-1 cytotox = kills parental KB-3-1 adenocarcinoma cells; KB-3-1 viability, CellTiter-Glo ATP luminescence, 72 h; Potency, µM (titrated, usually from 46.1 µM), usual class: cytotoxic; hit rate 1.4% among 400,000; further: nearly all actives have a fitted effect of over 60% in size
#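 72 h, 37 °C compound treatment of KB-3-1 parental cells; CellTiter-Glo added, 10 min, luminescence read. Data corrected against DMSO-only plates and normalized before curve fitting.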
# Hits are given with their value; - = inactive; ? = inconclusive; . = no result shown; [ ] = dose if it differs, or a comment. Sampled rows, rich in hits. Any-hit rate of the full collection: about 8.8%. Unless noted, the call rests on the fitted dose curve; in most records, active means well fitted curve in the direction sought with a large enough effect; inconclusive means small, poorly fitted or top-dose-only effect, or another doubt; inactive means no such curve, though single readings can be large; an effect the other way counts as inactive or inconclusive.
SMILES,IL-1B inflam inh,HT1080-NT tox,HT1080 IDH1KD tx,KB-V1 MDR tox,KB-3-1 cytotox
CCOC(=O)CC1(C)Oc2cc(Cl)ccc2N1S(=O)(=O)c1ccc(C)cc1 (stereo not drawn),-,-,-,?,18µM
CCN(CC)c1ccc(C(=O)O)cc1,-,-,-,-,-
O=C(N/N=C/c1ccc([N+](=O)[O-])cc1)c1cc(C2CC2)nc2ccccc12,-,26µM,23µM,-,?
O=C(NCC1OCCc2ccccc21)c1ccc(NC(=O)c2ccc(Cl)cc2)cc1 (stereo not drawn),-,21µM,?,?,?
COc1ccc(-c2cnc3c(NC=O)cc(-c4ccc(F)cc4)cn23)cc1OC,-,?,?,?,0.21µM
COc1ccccc1C(=O)Nc1c(C(=O)N2CCN(C)CC2)oc2ccccc12,-60,-,-,-,-
COC(=O)C1=C(C)NC2=C(C(=O)c3ccccc32)C1c1cccc(OC)c1 (stereo not drawn),-,-,-,-,-
CCN1CCN(c2ccc(NC(=O)c3ccc(Br)o3)cc2)CC1,-,-,-,-,-
CC1CCN(S(=O)(=O)c2cc(C(=O)N3CCN(c4ccccc4)CC3)ccc2Br)CC1,-,-,?,?,-
CCOc1ccc(NC(=O)C2CCC(CNS(=O)(=O)c3ccc(Br)s3)CC2)cc1 (stereo not drawn),.,.,.,-,-
COc1ccc(Oc2ccc(C(F)(F)F)cc2NC(=O)c2ccc(F)cc2)cc1,-,-,-,-,-
COc1ccc(S(=O)(=O)Nc2cccc(S(=O)(=O)N3CCCCCC3)c2)cc1,-,-,-,-,-
CC(C)(C)S(=O)(=O)c1nc2ccccc2s1,?,-,-,-,-
CCCn1nnnc1-c1ccc(Cl)cc1,-,-,-,-,-
O=c1c2cccnc2[nH]c(=S)n1CCCN1CCN(c2ccccc2F)CC1,-,-,-,-,13µM
Cc1cc(C)c(C)c(OC(=O)c2sc(Cl)nc2C)c1,-104,-,-,-,-
CC(=O)Nc1cccc(NC(=O)c2ccc(COc3ccccc3)cc2)c1,-,-,-,-,-
CC1(C(=O)NS(=O)(=O)c2ccccc2Cl)CCN1C(=O)c1ccccc1CCc1ccccc1 (stereo not drawn),-,-,-,-,-
O=C(O)c1ccc(CN2C(=O)c3cccc4c([N+](=O)[O-])ccc(c34)C2=O)cc1,-99.5,?,?,?,?
Cc1ccnc(NC(=S)N2CCN(c3cccc(N(C)C)c3)CC2)c1,.,.,.,-,-
CCc1nn(CC(=O)NCCCOC)c(=O)c2cc3occc3n12,.,.,.,-,-
Cn1cc(S(=O)(=O)c2ccc(Cl)cc2)c(=O)c2cc(F)c(N3CCOCC3)cc21,.,.,.,-,-
CC(=O)NC1=C(Nc2ccc(N(C)C)cc2)C(=O)c2ccccc2C1=O,-,?,13µM,-,-
Cc1cccc2cc(CN(CCCN(C)C)C(=S)NCCc3ccccc3)c(=O)[nH]c12,-51,-,-,?,-
COc1cccc(Nc2nc(NCC3CCCO3)c3ccccc3n2)c1 (stereo not drawn),-121.5,-,?,2.31µM,?
SMILES,IL-1B inflam inh,HT1080-NT tox,HT1080 IDH1KD tx,KB-V1 MDR tox,KB-3-1 cytotox
COc1ccc(NC(=O)C(c2ccccc2)N(C)C(=O)/C=C\c2ccc3c(c2)OCO3)cc1 (stereo not drawn),.,.,.,-,-
COc1cccc(C(C)(O)c2nc(-c3csc4ccccc34)cs2)c1 (stereo not drawn),-,21µM,?,-,-
O=C(c1ccc2c(c1)OCO2)C1CCCN(Cc2cc(F)ccc2-n2cccn2)C1 (stereo not drawn),-,-,-,?,-
COc1ccc(OCC(O)CNC(=O)c2cccs2)cc1 (stereo not drawn),-,-,-,-,-
O=C(C1CCN(S(=O)(=O)Cc2ccccc2)CC1)N1CCN(c2cccc(C(F)(F)F)c2)CC1,.,.,.,-,-
O=C1NC(c2ccccc2)N=C2Oc3ccccc3C=C12 (stereo not drawn),-53.6,?,?,4.11µM,1.3µM
Cc1nn(-c2ccc(F)cc2)c(-n2cccc2)c1C(=O)NCCCN1CCN(c2cccc(Cl)c2)CC1,.,.,.,10µM,?
